For test [1], the target named is Serine/threonine-protein kinase MARK2 (Homo sapiens) (UniProt Q7KZI7). To be noted: at 1 µM.
For test [2], the target named is PAS domain-containing serine/threonine-protein kinase (Homo sapiens) (UniProt Q96RG2). To be noted: at 0.1 µM.
The target is the same in test [3]. To be noted: at 1 µM.
The target of test [4] is Phosphorylase b kinase gamma catalytic chain, skeletal muscle/heart isoform (Homo sapiens) (UniProt Q16816). As to conditions: at 0.1 µM.
The target is the same in test [5]. To be noted: at 1 µM.
Test [6] concerns the target T1, Phosphorylase b kinase gamma catalytic chain, liver/testis isoform (Homo sapiens) (UniProt P15735).
T1 sequence (whole entry): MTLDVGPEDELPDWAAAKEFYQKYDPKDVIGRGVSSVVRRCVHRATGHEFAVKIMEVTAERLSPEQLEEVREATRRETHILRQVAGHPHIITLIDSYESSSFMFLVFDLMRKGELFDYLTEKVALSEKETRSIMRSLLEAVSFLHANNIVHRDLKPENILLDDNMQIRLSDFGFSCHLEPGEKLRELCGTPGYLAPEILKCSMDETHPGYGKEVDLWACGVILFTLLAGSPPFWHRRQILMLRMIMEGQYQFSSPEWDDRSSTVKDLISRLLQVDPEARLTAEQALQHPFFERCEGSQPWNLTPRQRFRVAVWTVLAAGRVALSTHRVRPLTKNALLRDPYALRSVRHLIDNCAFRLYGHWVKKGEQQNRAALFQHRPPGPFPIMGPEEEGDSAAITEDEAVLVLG
To be noted: at 0.1 µM.

The target of test [7] is T1, Phosphorylase b kinase gamma catalytic chain, liver/testis isoform (Homo sapiens). As to conditions: at 1 µM.
Test [8] concerns the target Serine/threonine-protein kinase pim-1 (Homo sapiens) (UniProt P11309). As to conditions: at 0.1 µM.
Test [9] shares this target. To be noted: at 1 µM.
Test [10] addresses Serine/threonine-protein kinase pim-2 (Homo sapiens) (UniProt Q9P1W9). To be noted: at 0.1 µM.
Test [11] shares this target. To be noted: at 1 µM.
Test [12] addresses Serine/threonine-protein kinase pim-3 (Homo sapiens) (UniProt Q86V86). As to conditions: at 0.1 µM.
Test [13] has the same target. To be noted: at 1 µM.
The target in test [14] is T2, MAP kinase-activated protein kinase 5 (Homo sapiens) (UniProt Q8IW41).
T2 sequence (whole entry): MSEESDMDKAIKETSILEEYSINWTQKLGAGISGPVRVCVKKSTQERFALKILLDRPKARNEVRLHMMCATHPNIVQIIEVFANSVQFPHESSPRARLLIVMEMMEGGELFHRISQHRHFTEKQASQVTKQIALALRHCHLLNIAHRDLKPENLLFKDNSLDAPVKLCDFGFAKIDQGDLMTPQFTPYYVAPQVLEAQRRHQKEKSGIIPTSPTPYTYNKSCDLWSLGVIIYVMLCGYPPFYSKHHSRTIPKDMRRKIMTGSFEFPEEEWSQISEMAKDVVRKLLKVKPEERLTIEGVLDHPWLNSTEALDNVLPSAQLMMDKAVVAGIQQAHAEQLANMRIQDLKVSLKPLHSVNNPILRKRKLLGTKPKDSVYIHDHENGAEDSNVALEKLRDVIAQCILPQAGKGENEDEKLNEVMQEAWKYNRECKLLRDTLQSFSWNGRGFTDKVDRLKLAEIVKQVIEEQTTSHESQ
As to conditions: at 0.1 µM.

The target of test [15] is T2, MAP kinase-activated protein kinase 5 (Homo sapiens). As to conditions: at 1 µM.
Test [16] has as its target Serine/threonine-protein kinase SIK1 (Homo sapiens) (UniProt P57059). As to conditions: at 0.1 µM.
Test [17] shares this target. To be noted: at 1 µM.
The target of test [18] is Serine/threonine-protein kinase SIK2 (Homo sapiens) (UniProt Q9H0K1). As to conditions: at 0.1 µM.
Serine/threonine-protein kinase SIK2 (Homo sapiens), sequence (Q9H0K1 whole entry, looked up): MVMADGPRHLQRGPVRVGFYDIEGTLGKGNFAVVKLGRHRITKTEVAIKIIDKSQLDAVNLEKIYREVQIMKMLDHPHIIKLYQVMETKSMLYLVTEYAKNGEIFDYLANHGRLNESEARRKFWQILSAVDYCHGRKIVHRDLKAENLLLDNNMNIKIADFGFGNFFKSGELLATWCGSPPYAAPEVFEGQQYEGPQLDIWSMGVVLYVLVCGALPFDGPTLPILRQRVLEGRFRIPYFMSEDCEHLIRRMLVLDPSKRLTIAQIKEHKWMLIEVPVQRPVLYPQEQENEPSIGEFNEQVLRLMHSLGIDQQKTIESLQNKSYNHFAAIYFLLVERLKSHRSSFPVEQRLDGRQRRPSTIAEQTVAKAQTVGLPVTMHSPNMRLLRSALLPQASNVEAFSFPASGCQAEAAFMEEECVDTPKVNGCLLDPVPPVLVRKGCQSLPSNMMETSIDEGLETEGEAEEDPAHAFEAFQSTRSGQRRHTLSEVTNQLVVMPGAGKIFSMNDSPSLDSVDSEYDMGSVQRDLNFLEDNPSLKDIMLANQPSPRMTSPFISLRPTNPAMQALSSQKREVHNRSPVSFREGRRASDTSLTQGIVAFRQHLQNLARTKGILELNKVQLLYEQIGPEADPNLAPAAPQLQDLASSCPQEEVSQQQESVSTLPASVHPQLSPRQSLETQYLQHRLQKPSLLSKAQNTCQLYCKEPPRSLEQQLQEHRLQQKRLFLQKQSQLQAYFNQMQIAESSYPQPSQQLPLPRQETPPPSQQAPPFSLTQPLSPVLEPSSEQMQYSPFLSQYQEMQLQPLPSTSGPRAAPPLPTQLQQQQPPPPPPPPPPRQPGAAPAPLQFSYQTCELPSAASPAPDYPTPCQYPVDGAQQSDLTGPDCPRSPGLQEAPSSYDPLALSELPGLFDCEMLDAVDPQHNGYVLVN
Test [19] shares this target. As to conditions: at 1 µM.
For test [20], the target named is T3, Serine/threonine-protein kinase TBK1 (Homo sapiens) (UniProt Q9UHD2).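 Note: values are the mean TBK1 inhibition, taken from the GSK PKIS screening data.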
T3 sequence (whole entry): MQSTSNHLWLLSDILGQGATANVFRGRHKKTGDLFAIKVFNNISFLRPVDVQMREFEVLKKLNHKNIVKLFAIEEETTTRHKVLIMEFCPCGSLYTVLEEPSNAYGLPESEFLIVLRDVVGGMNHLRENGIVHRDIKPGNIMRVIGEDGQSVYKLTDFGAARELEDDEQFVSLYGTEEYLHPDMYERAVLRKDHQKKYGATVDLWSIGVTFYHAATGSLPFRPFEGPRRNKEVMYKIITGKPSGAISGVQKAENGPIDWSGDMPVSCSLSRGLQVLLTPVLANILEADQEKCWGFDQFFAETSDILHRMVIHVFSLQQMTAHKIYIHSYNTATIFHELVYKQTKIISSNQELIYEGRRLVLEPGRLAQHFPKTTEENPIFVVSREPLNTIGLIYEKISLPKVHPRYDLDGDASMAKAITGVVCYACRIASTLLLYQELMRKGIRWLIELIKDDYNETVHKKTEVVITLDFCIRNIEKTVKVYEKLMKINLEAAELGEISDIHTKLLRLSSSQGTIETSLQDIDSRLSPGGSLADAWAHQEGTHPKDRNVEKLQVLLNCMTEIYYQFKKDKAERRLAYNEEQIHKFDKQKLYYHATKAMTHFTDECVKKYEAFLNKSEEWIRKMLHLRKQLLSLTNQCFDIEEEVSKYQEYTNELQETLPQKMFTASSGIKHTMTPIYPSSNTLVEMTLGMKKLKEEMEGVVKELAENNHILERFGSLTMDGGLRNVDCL
As to conditions: at 0.1 µM.

Seven compounds from ChEMBL document CHEMBL1961873, “Compounds: GSK PKIS; Assays: Nanosyn kinase panel” (2012) can be followed below.

Serine/threonine-protein kinase SIK1 (Homo sapiens), sequence (P57059 whole entry): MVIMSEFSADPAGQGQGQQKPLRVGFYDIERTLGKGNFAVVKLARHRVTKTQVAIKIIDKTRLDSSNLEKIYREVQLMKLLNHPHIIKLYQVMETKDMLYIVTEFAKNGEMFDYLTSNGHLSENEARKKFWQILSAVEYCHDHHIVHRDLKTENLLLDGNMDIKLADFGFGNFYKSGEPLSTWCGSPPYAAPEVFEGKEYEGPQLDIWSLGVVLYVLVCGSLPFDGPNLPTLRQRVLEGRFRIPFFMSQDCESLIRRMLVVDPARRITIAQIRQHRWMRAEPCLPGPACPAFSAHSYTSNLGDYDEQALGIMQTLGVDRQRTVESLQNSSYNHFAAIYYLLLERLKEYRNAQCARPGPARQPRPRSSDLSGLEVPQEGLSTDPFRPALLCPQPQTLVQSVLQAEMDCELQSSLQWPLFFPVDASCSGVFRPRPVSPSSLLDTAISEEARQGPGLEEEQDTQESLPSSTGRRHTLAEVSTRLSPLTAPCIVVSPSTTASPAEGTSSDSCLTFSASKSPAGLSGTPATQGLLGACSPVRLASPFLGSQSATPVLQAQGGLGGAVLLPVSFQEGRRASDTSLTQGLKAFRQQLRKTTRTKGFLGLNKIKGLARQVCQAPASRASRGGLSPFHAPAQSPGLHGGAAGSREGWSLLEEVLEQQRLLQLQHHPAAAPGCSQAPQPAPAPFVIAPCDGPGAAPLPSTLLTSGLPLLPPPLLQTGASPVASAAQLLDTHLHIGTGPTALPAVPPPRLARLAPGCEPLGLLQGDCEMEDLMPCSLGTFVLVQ
Serine/threonine-protein kinase MARK2 (Homo sapiens), sequence (Q7KZI7 whole entry, the tested form may be a part): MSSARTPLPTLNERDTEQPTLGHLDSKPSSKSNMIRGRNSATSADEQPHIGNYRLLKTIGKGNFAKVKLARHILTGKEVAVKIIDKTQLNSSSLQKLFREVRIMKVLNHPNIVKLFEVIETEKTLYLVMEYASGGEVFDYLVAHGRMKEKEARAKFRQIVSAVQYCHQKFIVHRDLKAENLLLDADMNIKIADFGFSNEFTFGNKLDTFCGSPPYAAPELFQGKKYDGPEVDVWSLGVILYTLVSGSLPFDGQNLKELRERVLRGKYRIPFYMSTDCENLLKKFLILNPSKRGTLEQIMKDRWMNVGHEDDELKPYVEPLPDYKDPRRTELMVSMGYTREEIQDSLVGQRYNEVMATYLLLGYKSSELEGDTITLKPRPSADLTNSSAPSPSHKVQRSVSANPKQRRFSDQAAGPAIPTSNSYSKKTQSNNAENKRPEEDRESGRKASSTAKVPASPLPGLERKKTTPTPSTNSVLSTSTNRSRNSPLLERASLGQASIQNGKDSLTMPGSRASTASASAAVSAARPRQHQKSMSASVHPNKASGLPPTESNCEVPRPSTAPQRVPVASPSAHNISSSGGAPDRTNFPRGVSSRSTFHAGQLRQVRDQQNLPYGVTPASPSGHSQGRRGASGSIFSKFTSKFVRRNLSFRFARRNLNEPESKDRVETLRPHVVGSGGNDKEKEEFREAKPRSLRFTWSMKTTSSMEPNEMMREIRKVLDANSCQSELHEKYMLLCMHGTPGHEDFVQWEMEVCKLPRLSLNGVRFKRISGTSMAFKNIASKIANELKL
PAS domain-containing serine/threonine-protein kinase (Homo sapiens), sequence (Q96RG2 whole entry, the tested form may be a part): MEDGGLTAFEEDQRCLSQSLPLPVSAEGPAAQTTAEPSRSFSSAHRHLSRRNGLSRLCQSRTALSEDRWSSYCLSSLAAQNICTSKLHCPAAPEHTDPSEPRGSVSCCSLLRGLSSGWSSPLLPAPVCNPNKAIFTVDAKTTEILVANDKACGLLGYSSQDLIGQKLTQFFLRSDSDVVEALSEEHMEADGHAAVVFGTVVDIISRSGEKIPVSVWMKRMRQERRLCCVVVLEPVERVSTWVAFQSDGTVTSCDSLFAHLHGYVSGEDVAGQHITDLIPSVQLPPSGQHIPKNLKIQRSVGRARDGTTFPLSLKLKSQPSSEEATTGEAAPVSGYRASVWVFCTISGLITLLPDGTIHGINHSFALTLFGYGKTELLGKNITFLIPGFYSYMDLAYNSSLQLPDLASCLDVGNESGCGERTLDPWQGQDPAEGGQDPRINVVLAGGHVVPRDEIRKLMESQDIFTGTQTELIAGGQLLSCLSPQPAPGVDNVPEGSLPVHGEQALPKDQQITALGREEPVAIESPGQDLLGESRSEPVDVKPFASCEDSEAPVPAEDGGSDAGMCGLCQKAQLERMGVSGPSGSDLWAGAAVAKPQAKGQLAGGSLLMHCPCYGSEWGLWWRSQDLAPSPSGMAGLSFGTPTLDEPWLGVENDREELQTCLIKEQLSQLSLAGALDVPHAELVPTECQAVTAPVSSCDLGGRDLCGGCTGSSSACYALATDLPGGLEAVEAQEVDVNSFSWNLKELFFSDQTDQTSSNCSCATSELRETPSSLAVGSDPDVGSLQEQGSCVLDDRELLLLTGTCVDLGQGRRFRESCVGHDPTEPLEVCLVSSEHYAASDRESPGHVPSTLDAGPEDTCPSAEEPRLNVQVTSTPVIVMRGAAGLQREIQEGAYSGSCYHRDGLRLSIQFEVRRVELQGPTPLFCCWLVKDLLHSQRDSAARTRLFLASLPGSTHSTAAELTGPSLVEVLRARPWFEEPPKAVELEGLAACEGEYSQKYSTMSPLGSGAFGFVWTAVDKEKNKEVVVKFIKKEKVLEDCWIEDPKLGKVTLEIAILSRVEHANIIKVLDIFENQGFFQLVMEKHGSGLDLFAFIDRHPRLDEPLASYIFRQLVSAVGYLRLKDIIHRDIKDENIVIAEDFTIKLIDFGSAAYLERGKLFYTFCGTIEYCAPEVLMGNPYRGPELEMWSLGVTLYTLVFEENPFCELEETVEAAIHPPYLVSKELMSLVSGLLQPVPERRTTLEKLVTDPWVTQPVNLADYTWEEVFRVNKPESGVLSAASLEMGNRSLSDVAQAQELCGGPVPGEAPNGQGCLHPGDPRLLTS
Serine/threonine-protein kinase pim-1 (Homo sapiens), sequence (P11309 whole entry, looked up): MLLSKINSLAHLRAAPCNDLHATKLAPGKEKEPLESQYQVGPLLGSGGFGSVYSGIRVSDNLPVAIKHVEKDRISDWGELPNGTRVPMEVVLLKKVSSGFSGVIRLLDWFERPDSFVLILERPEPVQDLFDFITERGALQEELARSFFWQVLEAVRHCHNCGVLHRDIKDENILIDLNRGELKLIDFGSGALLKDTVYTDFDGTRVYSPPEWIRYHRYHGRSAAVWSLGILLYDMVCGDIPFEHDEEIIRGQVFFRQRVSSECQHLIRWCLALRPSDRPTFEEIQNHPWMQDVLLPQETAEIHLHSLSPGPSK
Serine/threonine-protein kinase pim-2 (Homo sapiens), sequence (Q9P1W9 whole entry, looked up): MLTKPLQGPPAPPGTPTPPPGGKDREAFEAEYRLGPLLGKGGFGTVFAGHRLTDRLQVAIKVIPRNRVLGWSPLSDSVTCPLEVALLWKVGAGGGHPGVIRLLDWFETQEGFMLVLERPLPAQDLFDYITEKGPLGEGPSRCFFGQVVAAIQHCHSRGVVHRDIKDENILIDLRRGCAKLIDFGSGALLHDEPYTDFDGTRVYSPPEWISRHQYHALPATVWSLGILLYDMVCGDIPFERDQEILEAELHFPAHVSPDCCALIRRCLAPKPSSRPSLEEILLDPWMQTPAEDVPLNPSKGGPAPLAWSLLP

On to `O=C1NC(=O)C(c2ccccc2Cl)=C1Nc1cccc(O)c1`, for which the inhibition is 8.31% in [1]; 0.42% in [2]; -0.94% in [3]; 1.1% in test [4]; 1.82% in test [5]; 3.35% in test [6]. Also, the inhibition in test [7] is 0.71%; in [8], 1.24%; in test [9], 1.62%; in [10] it was -0.21%; in test [11], 0.28%; in test [12], -0.32%. Also, the inhibition in [13] is -0.95%; in [14], 0.71%; in [15], 0.06%; in test [16], 1.46%; in [17], 5.5%; in [18], 8.17%. In addition, the inhibition in test [19] stood at 10.7%; in test [20] it was 2.04%.

In the case of `Fc1cccc(COc2ccc(Nc3ncnc4sc(-c5cccs5)cc34)cc2Cl)c1`, the inhibition in test [1] was 4.63%; in [2], 0.96%; in test [3], -0.11%; in test [4] it was 2.66%; in test [5] it was 6.77%; in test [6] it was -1.25%. The inhibition was -2.01% in test [7]; 0.38% in test [8]; 1.29% in [9]; 0.52% in [10]; 1.54% in [11]; 0.47% in test [12]. The inhibition came to 1.27% in [13]; 0.51% in test [14]; 0.8% in [15]; 0.72% in test [16]; 7.28% in test [17]; 2.25% in test [18]. For the same compound, the inhibition in [19] was -2.41%; in [20], 0.83%.

As to `CN(C)c1cc2c(Nc3ccc4nc(Cc5ccccc5)[nH]c4c3)ncnc2cn1`, the inhibition in test [1] is 1.13%; in test [2] it was 0.02%; in test [3] it was -2.17%; in test [4] it was 7.34%; in [5] it was 13.4%; in test [6] it was 5.65%. Also, the inhibition in test [7] is 5.19%; in test [8], 1.36%; in [9], 3.18%; in test [10] it was -0.82%; in [11], 0.97%; in test [13], 2.51%. Also, the inhibition is 1.83% in test [14]; 2.12% in test [15]; 5.71% in test [16]; 10.2% in [17]; 8.08% in test [18]; 7.99% in test [19]. The inhibition in [20] is 2.69%.

Consider `CCN1CCC(CC(=O)Nc2n[nH]c3nc(-c4cccs4)c(Br)cc23)CC1`, for which the inhibition was 0.15% in [1]; -0.58% in [2]; -1.17% in [3]; 2.37% in test [4]; 5.36% in test [5]; -4.86% in test [6]. Besides, the inhibition in [7] was -3.7%; in test [8], 0.1%; in test [9], 3.88%; in test [10], 0.19%; in [11] it was 1.48%; in [12], -0.6%. For the same compound, the inhibition in test [13] is 5.95%; in test [14], -1.45%; in test [15], -0.83%; in test [16], -7.57%; in test [17], -6.71%; in test [19], -4.25%. In addition, in [20], the inhibition was -0.25%.

For the compound `COc1cc2ncn(-c3cc(O[C@@H](C)c4ccccc4Cl)c(C(N)=O)s3)c2cc1OC`, the inhibition in test [1] is 5.29%; in test [2] it was 0.19%; in test [3] it was 1.28%; in test [4] it was 5.83%; in [5], 8.24%; in [6] it was 6.55%. Also, the inhibition is 6.6% in test [7]; -0.02% in test [8]; 1.8% in [9]; -0.11% in test [10]; 0.91% in test [11]; 0.03% in [12]. The inhibition worked out at 4.24% in test [13]; 1.26% in [14]; 1.22% in test [15]; 6.27% in test [16]; 18.1% in test [17]; 2.99% in test [18]. Besides, the results for the inhibition in test [19] and in [20] were 12% and 4.39%, respectively.

Turning to `COc1cc(C)c(NC(=O)CN(C)C)cc1Nc1nc(Nc2cccc(F)c2C(N)=O)c2cc[nH]c2n1`, the inhibition in [1] was -0.1%; in [2] it was -0.35%; in test [3] it was -3.17%; in test [4], 8.46%; in test [5] it was 43.5%; in [6], 4.74%. Also, the inhibition amounted to 8.82% in [7]; 8.2% in test [8]; 43.2% in [9]; 0.16% in test [10]; 2.33% in test [11]; 0.35% in test [12]. Besides, the inhibition in [13] turned out to be 16.3%; in test [14] it was 0.4%; in [15], 1.56%; in test [16], 1.57%; in [17], 5.28%; in test [18] it was 0.18%. The inhibition is -4.44% in [19] and 1.95% in test [20].

Turning to `c1cnn2ncc(-c3ccnc(Nc4ccc5c(c4)OCCO5)n3)c2c1`, the inhibition in test [1] was 14.3%; in test [2], -0.33%; in [3] it was 0.82%; in [4], 5.46%; in [5], 27.6%; in [6], 7.04%. In addition, the inhibition in test [7] is 17.1%; in test [8], 0.98%; in [9] it was 7.95%; in test [10], 0.25%; in [11] it was 4.39%; in test [12], 0.84%. Besides, the inhibition in test [13] turned out to be 16.2%; in test [14], 1.78%; in test [15], 2.58%; in test [16], 9.87%; in test [17], 20.4%; in test [18], 11.1%. Also, the inhibition in test [19] is 17.7%; in test [20] it was 3.41%.
